PubChem BioAssay AID720706 (Broad Institute, 2013)
Among all 350,000 compounds or so, about 5,500 (1.6%) were called active. This is one part of a sample in which actives are shown more often than they occur.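 Rule for the calls: active = significant combined selectivity score with lowered wild-type GFP, culture density cut under 30%, mutant RFP and density less affected; inactive = any of these conditions unmet.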

test: GFP drop in mixed WT/humanized-ribosome E. coli culture – GFP/RFP fluorescence, OD600, single point, bacterial rRNA inhibitor project, primary screen (AID 720706); settings: E. coli WT GFP vs humanized-ribosome RFP mutants, 24 h; GFP signal change (wild-type ribosome): stronger effect = lower value, DMSO median 0, no signal -100; OD600 change: measured here: OD600 growth, DMSO median 0, no signal -100; RFP signal change: measured here: RFP humanized mutant strains, DMSO median 0, no signal -100, concentration not given here

Row | Structure (SMILES) | GFP signal change (wild-type ribosome) | OD600 change [%] | RFP signal change [%]
1 | Cn1cccc1C(=O)NNC(=O)COc1ccc(Br)cc1 | -1.7% (inactive) | 4.13 | 0.868
2 | COc1ccc(NC(=O)CSc2nc(SC)ns2)c(OC)c1 | -4.47% (inactive) | -9.82 | 2.07
3 | C[C@@H]1CN([C@@H](C)CO)S(=O)(=O)c2ccc(C#Cc3cccnc3)cc2O[C@@H]1CN(C)C | 11% (inactive) | 15.5 | 0.337
4 | CN(/N=C/c1ccccc1)C(=S)c1ccccc1 | -28.9% (active) | -13.5 | -2.92
5 | COc1ccc(CCNC(=O)CN(c2ccccc2)S(C)(=O)=O)cc1 | 4.81% (inactive) | 11.8 | 2.52
6 | COc1ccc(Cl)cc1NC(=O)NCC1CCN(Cc2ccccc2F)CC1 | -5.44% (inactive) | -28.5 | 37.7
7 | CCOc1ccc(NC(=O)CC2C(=O)N(c3ccccc3)C(=O)N2CCOC)cc1 (stereo not drawn) | -0.19% (inactive) | 4.93 | -3.42
8 | Cc1ccccc1S(=O)(=O)NC(=O)C1(C)CCN1C(=O)C1(c2ccccc2)CCCC1 (stereo not drawn) | -6.4% (inactive) | 0.03 | -0.676
9 | O=C(N[C@@H](Cc1ccccc1)C(=O)OCc1ccccc1)c1nc[nH]c1C(=O)NC1CCNCC1 | -20.9% (active) | -8.38 | -3.23
10 | Brc1ccc2c(c1)[C@H]1OCC[C@H]1[C@@H](c1cccs1)N2 | -43.8% (active) | -30.6 | -11.9
11 | Nc1ccn([C@@H]2O[C@H](C(=O)N[C@H]3CCCCNC3=O)[C@@H](O)[C@H]2O)c(=O)n1 | 23% (inactive) | 2.48 | 2.71
12 | COc1cccc(CC(=O)N2CCN(C(=O)C(=O)c3cccc(C(F)(F)F)c3)CC2)c1 | -2.93% (inactive) | -8.1 | 7.12
13 | COc1ccccc1S(=O)(=O)N[C@@H]1C=C[C@H](CC(=O)N2CCN(C)CC2)O[C@@H]1CO | 3.92% (inactive) | 11.8 | -3.5
14 | COc1ccc(-c2cn(CC[C@@H]3CC[C@@H](NS(=O)(=O)c4ccccc4C)[C@H](CO)O3)nn2)cc1 | -0.161% (inactive) | 0.015 | 1.23
15 | CCCSC1=C(C#N)C(c2ccccc2C)C(C(=O)OC)C(=O)N1 (stereo not drawn) | -10.9% (inactive) | -3.33 | -1.26
16 | COc1ccc(CN2CCCCN3[C@H](C2)[C@H](c2ccc(-c4ccc(OC)cc4)cc2)[C@@H]3CO)cc1 | 0.651% (inactive) | 2.56 | 3.41
17 | C[C@@H]1CN([C@H](C)CO)C(=O)c2cc(NC(=O)NC3CCCCC3)ccc2O[C@H]1CN(C)C(=O)Nc1ccccc1 | 5.36% (inactive) | 10.1 | 2.7
18 | CCOC(=O)N1CCN(C(=O)c2cc3c(-c4ccc(Cl)cc4)nn(C)c3s2)CC1 | -22.9% (active) | -10.6 | -5.96
19 | COc1ccc(CC2(CO)CCN(Cc3cnn(C)c3)CC2)cc1 | 25.9% (inactive) | 13 | 1.82
20 | CN(C)CCCNC(=O)C[C@H]1CC[C@H]2[C@@H](COC[C@H](O)CN2C(=O)c2ccncc2)O1 | 1.62% (inactive) | 1.82 | -2.93
21 | C=CCn1c(-c2ccccc2OCC)n[nH]c1=S | 3.63% (inactive) | 4.05 | 2.66

Row | Structure (SMILES) | GFP signal change (wild-type ribosome) | OD600 change [%] | RFP signal change [%]
22 | CCCn1c(=S)[nH]c2ccc(C(F)(F)F)cc21 | -39% (active) | -18.3 | -4.67
23 | C[C@@H]1CN([C@@H](C)CO)C(=O)c2cccc(N(C)C)c2O[C@@H]1CN(C)S(C)(=O)=O | 0.068% (inactive) | 11.7 | 1.6
24 | COc1cccc(S(=O)(=O)N2CC3(CCN(C)CC3)c3c(n(C)c4cc(OC)ccc34)[C@H]2CO)c1 | -0.483% (inactive) | -1.36 | 0.12
25 | Cc1ccc(S(=O)(=O)N2CC(=O)Nc3ccccc32)cc1C | -32.4% (active) | -6.68 | 4.37
26 | Cn1cc(CCC(=O)NC2CC2)c2ccccc21 | 4.27% (inactive) | 10.1 | -0.645
27 | O=C(c1ccccc1F)N1CC(=O)N2[C@H](CO)[C@@H](c3ccc(-c4cccnc4)cc3)[C@H]2C1 | 4.23% (inactive) | 20.3 | 2.58
28 | CCc1cc2cc(OC)ccc2nc1SCC(=O)Nc1cc(OC)c(OC)cc1C(=O)O | -19.8% (active) | -8.13 | -0.961
29 | COCC#Cc1ccc([C@@H]2[C@@H](CO)N3CCCCN(C(=O)COC)C[C@@H]23)cc1 | 4.36% (inactive) | 1.27 | -1.64
30 | CCCC#Cc1cnc2c(c1)C(=O)N([C@H](C)CO)C[C@H](C)[C@H](CN(C)S(=O)(=O)c1cn(C)cn1)O2 | 7.7% (inactive) | 7.52 | -1.55
31 | COc1cccc(C#Cc2ccc([C@@H]3[C@H]4CN(C(=O)Cc5ccccc5)CC(=O)N4[C@H]3CO)cc2)c1 | -5.04% (inactive) | -9.42 | 27.5
32 | C[C@@H]1CCCCO[C@H](CN(C)S(=O)(=O)c2ccccc2)[C@@H](C)CN([C@H](C)CO)C(=O)c2cc(NC(=O)Nc3ccc(F)cc3)ccc2O1 | 4.23% (inactive) | 5.59 | -0.807
33 | O=C(COC(=O)c1ccc(O)cc1O)c1ccc2c(c1)OCCO2 | -13.2% (inactive) | -20.4 | 0.835
34 | COc1ccc2c3c([nH]c2c1)[C@@H](CO)N(C(=O)C1CC1)CC31CCN(C(=O)c2ccncc2)CC1 | 4.87% (inactive) | 6.99 | -3.09
35 | COc1cccc(S(=O)(=O)N2C[C@@H](O)COC[C@H]3O[C@@H](CC(=O)N4CCOCC4)CC[C@@H]32)c1 | 0.378% (inactive) | -0.728 | -3.58
36 | O=C(C[C@H]1CC[C@@H]2[C@H](COC[C@H](O)CN2S(=O)(=O)c2ccccc2)O1)N1CCOCC1 | 6.11% (inactive) | 11.2 | -4.33
37 | O=C(CC1CC1)N1CC(=O)N2[C@H](CO)[C@H](c3ccc(C#Cc4ccc(F)cc4)cc3)[C@@H]2C1 | -21.5% (inactive) | -61.2 | 15.4
38 | C/C=C/c1ccc([C@@H]2[C@H](CO)N(CC3CCCC3)C23CN(C(=O)CC2CC2)C3)cc1 | -14.4% (inactive) | -40 | 32.6
39 | CN1CCN(C(=O)C[C@H]2CC[C@@H]3[C@H](COC[C@@H](O)CN3CC3CCCC3)O2)CC1 | -1.31% (inactive) | 7.95 | -2.61
40 | COc1ccc2c3c(n(C)c2c1)[C@@H](CO)NCC31CCN(CC2CC2)CC1 | 8.18% (inactive) | 22.6 | -3.19
41 | Cc1ccc(C(=O)N2CCCc3ccccc32)c(Cl)c1 | -20.5% (inactive) | -35.7 | -12.1
42 | CN(C)CC(=O)N1[C@H](C#N)[C@H](c2ccccc2-c2cccc(C(=O)N(C)C)c2)[C@@H]1CO | 3.14% (inactive) | 9.94 | -2.26
